{
  "source": "PubChem BioAssay (NCI)",
  "note": "Compounds without any hit were thinned out: in the full panel of roughly 79,000, 15% have a hit. A number with no mark means an inactive call. Activity calls are given as the source filed them. Cut-off read from the data, not from the text of the source: active = growth inhibition above about 70%; inactive = the rest.",
  "data": [
    {"assay": "NCI Yeast Anticancer Drug Screen. Data for the bub3 strain (AID 167)", "conditions": "S. cerevisiae bub3 mutant strain, at 50.0 µM (retest, dose inferred, filed as 5.0), stronger effect = higher value", "procedure,_shortened": "(§1)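 Inhibition values come from growth of compound-treated mutant yeast normalised to vehicle-treated controls.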", "values": [
      {"smiles": "CC(CN(C)C)C(=O)/C=C/c1ccc(Cl)c(Cl)c1", "note": "(configuration not stated)", "growth inhibition": "82% (active)"},
      {"smiles": "CCCCCCNCCCNc1c2cc(OC)ccc2nc2cccc([N+](=O)[O-])c12", "growth inhibition": "96% (active)"},
      {"smiles": "NC(=S)N1N=C2c3ccccc3CC[C@H]2[C@@H]1c1ccc(Cl)cc1", "growth inhibition": "93% (active)"},
      {"smiles": "C/C(=N/NC(=S)Nc1ccccc1C)c1ccccn1", "growth inhibition": "57%"},
      {"smiles": "O=C1/C(=C/c2ccc(Cl)c(Cl)c2)CNC/C1=C\\c1ccc(Cl)c(Cl)c1", "growth inhibition": "82% (active)"},
      {"smiles": "CC(C)OP(=O)(OC(C)C)C(=NCCO)NNc1ccc([N+](=O)[O-])cc1", "growth inhibition": "62%"},
      {"smiles": "N#CCC(=O)N/N=C(\\c1ccccc1)C(c1ccccc1)C1(O)C(=O)Nc2c(Cl)ccc(Cl)c21", "note": "(configuration not stated)", "growth inhibition": "30%"},
      {"smiles": "CC(C)(CN1CCCCC1)C(=O)CC(SCCS(=O)(=O)O)c1ccccc1", "note": "(configuration not stated)", "growth inhibition": "32%"},
      {"smiles": "COC1=CCC23C(=O)C=CC(=O)C2(C1)C(=O)c1ccccc1C3=O", "note": "(configuration not stated)", "growth inhibition": "78% (active)"},
      {"smiles": "CCCCN(CCCC)c1ccc(N=Nc2ccc(S(=O)(=O)O)cc2)cc1", "growth inhibition": "96% (active)"},
      {"smiles": "c1ccc2nc3c(nc2c1)sc1ccccc13", "growth inhibition": "12%"},
      {"smiles": "O=C1c2ccccc2-c2ccc(N=Cc3ccccc3)cc21", "growth inhibition": "18%"},
      {"smiles": "CNC(=S)N/N=C(/C)CCC/C(C)=N/NC(=S)NC", "growth inhibition": "69%"},
      {"smiles": "Nc1ccc(/C=C/c2ccc3cccnc3c2)cc1", "growth inhibition": "92% (active)"},
      {"smiles": "COc1ccc2c3c1OC(C)C31CC(=O)CCC1CC2", "note": "(configuration not stated)", "growth inhibition": "34%"},
      {"smiles": "CCOC(=O)Nc1ccc(C)c(NC(=O)OCC)c1", "growth inhibition": "76% (active)"},
      {"smiles": "CCN(CC)CCNc1ccc2nc(C)n3c4ccc(OC)cc4c(=O)c1c23", "growth inhibition": "39%"},
      {"smiles": "C[N+](C)([O-])CCCNc1c2ccccc2nc2cccc([N+](=O)[O-])c12", "growth inhibition": "74% (active)"},
      {"smiles": "O=C(c1cc(=O)c2ccc(O)cc2o1)c1ccc(Cl)cc1Cl", "growth inhibition": "97% (active)"},
      {"smiles": "CCCNC(=O)OCc1c(COC(=O)NCCC)c(-c2ccc(Cl)c(Cl)c2)n2c1CCC2", "growth inhibition": "90% (active)"},
      {"smiles": "O=C(Cc1ccccc1)NN1C(=O)C(Cl)C1c1cc(Br)cc(Br)c1O", "note": "(configuration not stated)", "growth inhibition": "96% (active)"},
      {"smiles": "CCOC(=O)C(Cc1c2ccccc2cc2ccccc12)(NC(C)=O)C(=O)OCC", "growth inhibition": "67%"},
      {"smiles": "O=[N+]([O-])/C=C/c1cc2ccc3ccccc3c2[nH]1", "growth inhibition": "96% (active)"},
      {"smiles": "Fc1ccc(Nc2ccc3ccccc3c2)cc1", "growth inhibition": "12%"},
      {"smiles": "O=S1(=O)CCC2=CC(C(F)(F)F)=CC(C(F)(F)F)=CN21", "growth inhibition": "89% (active)"},
      {"smiles": "O=C(Cc1ccccc1)NNc1nc(NNC(=O)c2ccncc2)nc(Nc2ccc([N+](=O)[O-])cc2)n1", "growth inhibition": "40%"},
      {"smiles": "CCCCS/C(=C(/C#N)C(N)=O)c1cc2c([nH]1)CCCC2", "growth inhibition": "71% (active)"},
      {"smiles": "O=C(O)c1ccccc1C(=O)OC1CCc2ccccc2C1", "note": "(configuration not stated)", "growth inhibition": "33%"},
      {"smiles": "CCOC(=O)/C(=C\\c1cccc(C)c1)C(C)=O", "growth inhibition": "96% (active)"},
      {"smiles": "NC(=S)N/N=C1\\c2ccccc2CCC1CCC1(O)CCc2ccccc2C1=O", "note": "(configuration not stated)", "growth inhibition": "83% (active)"},
      {"smiles": "Cc1cccc2c(Cl)c3cccc(C)c3nc12", "growth inhibition": "18%"},
      {"smiles": "CC(C)OC(=O)NNc1c(Cl)cc(Cl)cc1Cl", "growth inhibition": "82% (active)"},
      {"smiles": "Nc1ccc2c(c1)C(=O)c1c(F)cccc1-2", "growth inhibition": "-33%"},
      {"smiles": "N#CSCC1COc2ccccc2O1", "note": "(configuration not stated)", "growth inhibition": "94% (active)"},
      {"smiles": "Cc1ccc(S(=O)(=O)NC(=O)C2C(=O)CC3(CCCCC3)CC2=O)cc1", "growth inhibition": "16%"},
      {"smiles": "CC1=NN(C(=O)c2ccccc2O)C(=O)/C1=C/c1ccco1", "growth inhibition": "94% (active)"}
    ]},
    {"assay": "NCI Yeast Anticancer Drug Screen. Data for the bub3 strain (AID 167)", "conditions": "S. cerevisiae bub3 mutant strain, at 50.0 µM, stronger effect = higher value", "procedure,_shortened": "as §1", "values": [
      {"smiles": "CC(CN(C)C)C(=O)/C=C/c1ccc(Cl)c(Cl)c1", "note": "(configuration not stated)", "growth inhibition": "99.2% (active)"},
      {"smiles": "CCCCCCNCCCNc1c2cc(OC)ccc2nc2cccc([N+](=O)[O-])c12", "growth inhibition": "92.7% (active)"},
      {"smiles": "NC(=S)N1N=C2c3ccccc3CC[C@H]2[C@@H]1c1ccc(Cl)cc1", "growth inhibition": "83.2% (active)"},
      {"smiles": "C/C(=N/NC(=S)Nc1ccccc1C)c1ccccn1", "growth inhibition": "65%"},
      {"smiles": "O=C1/C(=C/c2ccc(Cl)c(Cl)c2)CNC/C1=C\\c1ccc(Cl)c(Cl)c1", "growth inhibition": "91.8% (active)"},
      {"smiles": "CC(C)OP(=O)(OC(C)C)C(=NCCO)NNc1ccc([N+](=O)[O-])cc1", "growth inhibition": "56.7%"},
      {"smiles": "N#CCC(=O)N/N=C(\\c1ccccc1)C(c1ccccc1)C1(O)C(=O)Nc2c(Cl)ccc(Cl)c21", "note": "(configuration not stated)", "growth inhibition": "30.3%"},
      {"smiles": "CC(C)(CN1CCCCC1)C(=O)CC(SCCS(=O)(=O)O)c1ccccc1", "note": "(configuration not stated)", "growth inhibition": "12.1%"},
      {"smiles": "COC1=CCC23C(=O)C=CC(=O)C2(C1)C(=O)c1ccccc1C3=O", "note": "(configuration not stated)", "growth inhibition": "74.4% (active)"},
      {"smiles": "CCCCN(CCCC)c1ccc(N=Nc2ccc(S(=O)(=O)O)cc2)cc1", "growth inhibition": "89.8% (active)"},
      {"smiles": "c1ccc2nc3c(nc2c1)sc1ccccc13", "growth inhibition": "32.8%"},
      {"smiles": "O=C1c2ccccc2-c2ccc(N=Cc3ccccc3)cc21", "growth inhibition": "31.6%"},
      {"smiles": "CNC(=S)N/N=C(/C)CCC/C(C)=N/NC(=S)NC", "growth inhibition": "54.4%"},
      {"smiles": "Nc1ccc(/C=C/c2ccc3cccnc3c2)cc1", "growth inhibition": "93.3% (active)"},
      {"smiles": "COc1ccc2c3c1OC(C)C31CC(=O)CCC1CC2", "note": "(configuration not stated)", "growth inhibition": "10.9%"},
      {"smiles": "CCOC(=O)Nc1ccc(C)c(NC(=O)OCC)c1", "growth inhibition": "14.3%"},
      {"smiles": "CCN(CC)CCNc1ccc2nc(C)n3c4ccc(OC)cc4c(=O)c1c23", "growth inhibition": "16.4%"},
      {"smiles": "C[N+](C)([O-])CCCNc1c2ccccc2nc2cccc([N+](=O)[O-])c12", "growth inhibition": "52.6%"},
      {"smiles": "O=C(c1cc(=O)c2ccc(O)cc2o1)c1ccc(Cl)cc1Cl", "growth inhibition": "88.5% (active)"},
      {"smiles": "CCCNC(=O)OCc1c(COC(=O)NCCC)c(-c2ccc(Cl)c(Cl)c2)n2c1CCC2", "growth inhibition": "46.2%"},
      {"smiles": "O=C(Cc1ccccc1)NN1C(=O)C(Cl)C1c1cc(Br)cc(Br)c1O", "note": "(configuration not stated)", "growth inhibition": "97% (active)"},
      {"smiles": "CCOC(=O)C(Cc1c2ccccc2cc2ccccc12)(NC(C)=O)C(=O)OCC", "growth inhibition": "88.8% (active)"},
      {"smiles": "O=[N+]([O-])/C=C/c1cc2ccc3ccccc3c2[nH]1", "growth inhibition": "98.8% (active)"},
      {"smiles": "Fc1ccc(Nc2ccc3ccccc3c2)cc1", "growth inhibition": "92.8% (active)"},
      {"smiles": "O=S1(=O)CCC2=CC(C(F)(F)F)=CC(C(F)(F)F)=CN21", "growth inhibition": "96.9% (active)"},
      {"smiles": "O=C(Cc1ccccc1)NNc1nc(NNC(=O)c2ccncc2)nc(Nc2ccc([N+](=O)[O-])cc2)n1", "growth inhibition": "77.7% (active)"},
      {"smiles": "CCCCS/C(=C(/C#N)C(N)=O)c1cc2c([nH]1)CCCC2", "growth inhibition": "83.5% (active)"},
      {"smiles": "O=C(O)c1ccccc1C(=O)OC1CCc2ccccc2C1", "note": "(configuration not stated)", "growth inhibition": "55.8%"},
      {"smiles": "CCOC(=O)/C(=C\\c1cccc(C)c1)C(C)=O", "growth inhibition": "90.2% (active)"},
      {"smiles": "NC(=S)N/N=C1\\c2ccccc2CCC1CCC1(O)CCc2ccccc2C1=O", "note": "(configuration not stated)", "growth inhibition": "46.1%"},
      {"smiles": "Cc1cccc2c(Cl)c3cccc(C)c3nc12", "growth inhibition": "-28.9%"},
      {"smiles": "CC(C)OC(=O)NNc1c(Cl)cc(Cl)cc1Cl", "growth inhibition": "93.2% (active)"},
      {"smiles": "Nc1ccc2c(c1)C(=O)c1c(F)cccc1-2", "growth inhibition": "9%"},
      {"smiles": "N#CSCC1COc2ccccc2O1", "note": "(configuration not stated)", "growth inhibition": "90.9% (active)"},
      {"smiles": "Cc1ccc(S(=O)(=O)NC(=O)C2C(=O)CC3(CCCCC3)CC2=O)cc1", "growth inhibition": "-17.9%"},
      {"smiles": "CC1=NN(C(=O)c2ccccc2O)C(=O)/C1=C/c1ccco1", "growth inhibition": "87% (active)"}
    ]}
  ]
}
